# High-throughput results (PubChem BioAssay)
# The list is not random: actives were taken first. Their share in the collection is about 2.8%.
# WRN inhibitor – WRN helicase (human) inhibition; Q14191; WRN helicase unwinding, fluorescent forked duplex, kinetic; Potency, µM (top dose mostly 114 µM), without a hit: at the highest dose activity change, negative = inhibition, most hits filed as inhibitors; 360,000 tested, 0.46% active; also: potency is read from the fitted curve at half-maximal effect; % is scaled to controls: 0 for no effect and ±100 for the full control effect; nearly all actives have a fitted effect of over 55% in size
#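 Kinetic fluorescence helicase assay: unwinding of a quenched forked DNA duplex (100 nM final) with 2 mM ATP final raises red fluorescence (525/598 nm). Compounds sat 15 min at room temperature with 20 nM WRN beforehand.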
# PI5P4Ka inh – PI5P4K alpha (human) kinase inhibition | P48426 | PI5P4Kalpha enzyme, ADP-Glo luminescence, 60 min; hits give low values | max response, % | 330,000 tested, 1.2% active; active = max response of -50% or lower; inconclusive = between -30% and -50%; inactive = -30% or higher; also: value at the top dose of about 77 µM; % is scaled to controls: 0 for no effect and ±100 for the full control effect
#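 Quantitative HTS of the MLSMR library against PI5P4Kalpha with substrate. ATP added last at 5 microM final; room temperature, 60 minutes. Remaining ATP depleted, ADP converted and read as luminescence.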
# POLI inh – DNA polymerase iota (human) inhibition; AID 588590; Q9UNA4; Pol iota fluorescent replication assay, 10 min; Potency, µM (top dose mostly 115 µM), without a hit: top-dose activity, negative = inhibition, actives largely listed as inhibitors; 390,000 tested, 1% active; also: potency is read from the fitted curve at half-maximal effect
# Target sequence (Q9UNA4 whole entry, looked up): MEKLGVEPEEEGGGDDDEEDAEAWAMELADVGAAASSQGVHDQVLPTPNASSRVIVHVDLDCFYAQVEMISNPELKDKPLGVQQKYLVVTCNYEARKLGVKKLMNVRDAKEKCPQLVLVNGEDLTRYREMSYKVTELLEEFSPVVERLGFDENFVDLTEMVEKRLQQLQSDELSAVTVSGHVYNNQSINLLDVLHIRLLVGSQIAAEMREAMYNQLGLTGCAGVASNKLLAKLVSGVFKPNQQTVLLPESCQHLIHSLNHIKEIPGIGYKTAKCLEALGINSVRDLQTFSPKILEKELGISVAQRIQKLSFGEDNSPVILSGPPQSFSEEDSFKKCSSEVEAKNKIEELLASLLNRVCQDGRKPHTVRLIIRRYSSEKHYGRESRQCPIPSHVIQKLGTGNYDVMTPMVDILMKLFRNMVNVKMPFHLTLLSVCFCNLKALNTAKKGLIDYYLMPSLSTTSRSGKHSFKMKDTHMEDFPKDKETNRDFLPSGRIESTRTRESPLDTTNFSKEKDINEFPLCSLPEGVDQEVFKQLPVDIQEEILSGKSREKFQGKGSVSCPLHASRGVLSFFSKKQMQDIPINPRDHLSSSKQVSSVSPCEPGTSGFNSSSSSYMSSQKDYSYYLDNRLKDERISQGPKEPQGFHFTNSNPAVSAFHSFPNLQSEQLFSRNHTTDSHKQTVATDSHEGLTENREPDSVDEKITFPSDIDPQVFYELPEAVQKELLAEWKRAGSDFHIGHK
#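 Fluorescent replication assay read twice, at 0 min and 10 min after adding 50 nM (final) substrate. Enzyme (10 nM) and compounds were first incubated 15 min at room temperature; enzyme-free buffer wells were negative controls.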
# Pol eta inh-1 – blocks human DNA polymerase eta activity | recombinant Pol eta, fluorescent DNA replication assay | Potency, µM (doses to about 114 µM), without a hit: at the top dose activity change, negative = inhibition, actives largely listed as inhibitors | AID 588591 | 390,000 tested, 1.2% active | Q9Y253; also: potency is read from the fitted curve at half-maximal effect; % is scaled to controls: 0 for no effect and ±100 for the full control effect
#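 Fluorescent replication assay: 50 nM final substrate added after a 15 min room-temperature compound preincubation with 10 nM enzyme. Signal taken at 0 min and again at 10 min.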
# Pol kappa inh-1 – DNA polymerase kappa (human) inhibition | purified Pol kappa, fluorescent DNA synthesis assay, 10 min | Potency, µM (series often up to 107 µM), without a hit: at the top dose activity, negative = inhibition, hits mostly inhibitors | 400,000 tested, 0.53% active | AID 588579; also: potency is read from the fitted curve at half-maximal effect; % is scaled to controls: 0 for no effect and ±100 for the full control effect
#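 Pol kappa 10 nM + cpd, 15 min RT; start w/ substrate 50 nM final; fluorescence kinetic read, 0 and 10 min. Neg ctrl: buffer, no enzyme.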
# Pol beta inh – blocks human DNA polymerase beta activity. 340,000 tested, 1.3% active. Pol beta primer extension/strand displacement, fluorescence kinetic. P06746. AID 485314. Potency, µM (doses to about 114 µM), for the others: at the top dose activity change, negative = inhibition, usual class: inhibitors; also: potency is read from the fitted curve at half-maximal effect; % is scaled to controls: 0 for no effect and ±100 for the full control effect
#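 Pol beta (10 nM) was preincubated with compound for 15 min at room temperature. The reaction was then started with 50 nM substrate and read immediately and after a further 10 min at room temperature.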
# PGK validate – blocks T. brucei phosphoglycerate kinase; TbPGK coupled GAPDH assay, Kinase-Glo luminescence; Potency, µM (doses to about 57.5 µM), for the others: top-dose activity change, negative = inhibition, most hits filed as inhibitors; shares compounds with Pol kappa inh-1; 500 tested, 79% active; also: potency is read from the fitted curve at half-maximal effect; % is scaled to controls: 0 for no effect and ±100 for the full control effect; nearly all actives have a fitted effect of over 65% in size
# Pol iota confirm – Confirm cherry-picked inhibitors of human polymerase iota | Pol iota primer extension, TAMRA/BHQ fluorescence | Potency, µM, most hits filed as inhibitors | AID 720496 | 1,500 tested, 77% active | shares compounds with Pol kappa inh-1; also: potency is read from the fitted curve at half-maximal effect
# Pol kappa inh-2 – confirmation of human DNA polymerase kappa inhibitors | shares compounds with Pol eta inh-1 | purified Pol-kappa, fluorescent strand-displacement substrate | Potency, µM, hits mostly inhibitors | 920 tested, 76% active | AID 720501; also: potency is read from the fitted curve at half-maximal effect
# Pol eta inh-2 – Pol eta (human) inhibition, cherry-pick confirmation; Pol eta primer extension, TAMRA/BHQ fluorescence, 10 min; 2,600 tested, 64% active; Potency, µM, hits mostly inhibitors; shares compounds with Pol eta inh-1; also: potency is read from the fitted curve at half-maximal effect
# The depositor's hits bear a star; ? = inconclusive; . = not tested or not shown; [ ] = another dose, or the depositor's remark. Unless noted, calls follow the shape of the dose curve; as a rule, active = well fitted curve in the direction sought with a large enough effect; inconclusive = small, poorly fitted or top-dose-only effect, or another doubt; inactive = no such curve, though single readings can be large; an effect the other way counts as inactive or inconclusive.
SMILES,WRN inhibitor,PI5P4Ka inh,POLI inh,Pol eta inh-1,Pol kappa inh-1,Pol beta inh,Pol iota confirm,Pol kappa inh-2,Pol eta inh-2,others
COc1cc(/C=N/NC(=O)c2ccncc2)ccc1OCCN1CCCCC1,-28%,-4,?,2%,?,?,.,.,.,
COc1ccccc1NC(=O)CSCc1nc2ccccc2[nH]1,-1%,-1,-7%,-16%,0%,2%,.,.,.,
c1ccc2c(Nc3nc(-c4ccncc4)nc4ccccc34)cccc2c1,-12%,0,12%,-11%,0%,27%,.,.,.,
CC1COCC(C)N1C1=C(Cl)C(=O)c2ccccc2C1=O (stereo unspecified),-34%,-70*,8.9µM*,-15%,-8%,.,42*,.,27*,
O=C1N/C(=N/O)S/C1=C/c1cccc([N+](=O)[O-])c1,-18%,-23,55%,-9%,-7%,-28%,.,.,.,
COc1ccc(-c2cc(C(F)(F)F)c3c(n2)sc2c(O)cc(=O)[nH]c23)c(OC)c1,?,?,?,13µM*,20µM*,56µM*,67*,.,67*,
CC(=O)NC1=NC(=O)/C(=C/c2cc(C)n(-c3cccc(C(=O)O)c3)c2C)S1,45µM*,?,14µM*,4µM*,40µM*,6.3µM*,9.5*,8.4*,11*,PGK validate=6.5µM*
COc1ccc(-c2cc3ncc(C)n3c(Nc3ncccc3C(N)=O)n2)cc1OC,.,.,.,.,-15%[60.1 µM],.,.,.,.,
COc1cc(/C=C2\SC(=S)N(C(C(=O)O)c3ccccc3)C2=O)cc(OC)c1OC (stereo unspecified),-15%,0,?,12%,-6%,0%,.,.,.,
Cc1cc(C)c2c(c1)NC(C(=O)O)C1CC=CC21 (stereo unspecified),50µM*,-79*,13µM*,11µM*,25µM*,?,27*,6.7*,24*,
Cc1cc[n+](-c2[nH]c(=O)sc2/C=N/N=C(\[O-])c2ccccc2)cc1,?,?,25µM*,?,?,14µM*,38*,.,27*,
COc1cc(Cl)c(C)cc1NC(=O)CSc1ncc(S(=O)(=O)c2ccc(C(C)(C)C)cc2)c(=O)[nH]1,.,.,?,10µM*,?,10µM*,21*,.,30*,PGK validate=21µM*
CC(CNc1ccccc1O)C(=O)O (stereo unspecified),-26%,-3,?,25µM*,?,8.9µM*,.,.,60*,PGK validate=?
O=C(COC(=O)c1cccs1)NCc1ccco1,?,?,20µM*,14µM*,?,20µM*,75*,.,85*,
COc1cc(/C=C2/C(=N)N3C(=NC2=O)SN=C3S(C)(=O)=O)ccc1OS(=O)(=O)c1ccc(C)cc1,?,-79*,?,79µM*,-28%,?,?,.,30*,
Cc1ccc(CSc2nnc3c(n2)OC2(Nc4ccccc4-3)C(=O)Nc3ccc(F)cc32)cc1 (stereo unspecified),-32%,.,?,-28%,-8%,1%,.,.,.,
O=[N+]([O-])c1cc(/C=N/O)ccc1SCc1ccccc1Cl,-24%,.,2%,-5%,-24%,-2%,.,.,.,
COc1ccc(S(=O)(=O)N2CCC(C(=O)N[C@@H](C)C(=O)NCc3ccccc3OC)CC2)cc1,-1%,2,25%,-18%,2%,-1%,.,.,.,
COc1cc(/C=N/N2C(=O)CSC2=S)cc(Br)c1O,50µM*,-75*,?,25µM*,40µM*,35µM*,?,38*,67*,
COc1cc(/C=C(\C#N)c2nc3ccccc3[nH]2)ccc1OCc1ccc(F)cc1,.,.,?,79µM*,-21%,11µM*,67*,.,?,
O=C(COC(=O)Cc1cccc(C(F)(F)F)c1)NCc1ccco1,?,?,?,5µM*,45µM*,.,60*,24*,30*,
Cc1ccccc1N/N=C/c1sc(=O)n(Cc2cccc(C(=O)O)c2)c1Cl,?,?,?,?,-42%,?,.,.,?,
CC(C)CCOc1ccc(C(CC(N)=O)C(=O)O)cc1 (stereo unspecified),-1%,1,6%,-14%,-2%,12%,.,.,.,
COc1cccc(CNC(=O)c2cccc(-n3c(C)nc4cccnc43)c2)c1OC,.,.,13%,-16%,10%,5%,.,.,.,
O=C(O)Cc1cccc2c(=O)cc(-c3ccccc3)oc12,4%,-1,.,.,.,.,.,.,.,
SMILES,WRN inhibitor,PI5P4Ka inh,POLI inh,Pol eta inh-1,Pol kappa inh-1,Pol beta inh,Pol iota confirm,Pol kappa inh-2,Pol eta inh-2,others
O=C(Nc1ccc(-c2nc3ccc(NC(=O)c4cccs4)cc3[nH]2)cc1)c1cccs1,-23%[57.1 µM],?,20µM*,?,?,10µM*,38*,.,67*,
O=C(CNC(=O)c1ccccc1)N/N=C/C=C/c1ccccc1,16%,-22,48%,-4%,12%,1%,.,.,.,
O=C(NCc1cccnc1)c1ccc2sc([C@@H]3O[C@H](CO)[C@H](O)[C@H](O)[C@H]3O)nc2c1,12%[57.1 µM],-4,.,.,.,.,.,.,.,
CCOc1cc(/C=N/N=C2/NC(=O)C(CC(=O)O)S2)ccc1OCc1ccc(Cl)cc1Cl (stereo unspecified),?,-63*,?,32µM*,?,22µM*,75*,75*,76*,
O=C(O)c1cccc(-c2ccc(/C=C3/SC(=Nc4ccccc4)N(Cc4cccnc4)C3=O)o2)c1,?,-29,?,7.1µM*,?,?,38*,21*,43*,PGK validate=6.5µM*
CN(C)c1ccc(/C=C2\SC(=S)N(Nc3ncc(C(F)(F)F)cc3Cl)C2=O)cc1,50µM*,.,11µM*,45µM*,18µM*,-1%,21*,.,19*,
Cc1cc(C)n(Cc2ccc(C(=O)N/N=C/c3ccc(-c4ccc([N+](=O)[O-])cc4)o3)o2)n1,32µM*,0,10µM*,6.3µM*,25µM*,2µM*,17*,.,43*,
CC(C)(C)C1CCc2c(sc(NC(=O)CCC(=O)O)c2C(=O)Nc2ccccc2C(F)(F)F)C1 (stereo unspecified),.,.,?,?,-25%,?,?,.,.,
O=C(CCN1C(=O)/C(=C/c2ccco2)SC1=S)Nc1ccc(O)cc1C(=O)O,32µM*,-63*,4.5µM*,5.6µM*,?,22µM*,47*,13*,30*,
O=C(N/N=C/c1cccc([N+](=O)[O-])c1)C(=O)N1CCCCCC1,-1%,8,143%,-18%,0%,1%,.,.,.,
